Source: PubChem BioAssay AID1159580 (chemical genetic matrix, 2015)
Values joined by “and” are separate entries in the source; they are usually repeats but may differ in a detail not shown here. Equal entries are not always repeated. The whole screen tested about 5,500 compounds, of which about 2,000 (36%) were called active. Another 18% or so got no clear call; they are omitted. Rule as the data show it: active = normalized growth mostly below about 0.91 (no sharp cut-off); inconclusive = no clear call, values can overlap the other calls; inactive = mostly above about 0.92. The list shows a part of the results.

Assay: chemical genetic growth profiling, strain panel (AID 1159580);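 also: tested at 20 µM; growth read once vehicle control cultures reached saturation at 30 °C; 1 = growth at the plate median or of vehicle wells; lower values mean less growth of the strain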
Conditions: S. cerevisiae deletion strains, growth OD

Measured: normalized growth

NS(=O)(=O)c1cc2c(cc1Cl)NC(C(Cl)Cl)NS2(=O)=O (configuration not stated)
inactive: locus YAL021C, strain ccr4, stronger effect = lower value 0.977 | locus YAL026C, strain drs2, stronger effect = lower value 0.968 | locus YAL030W, strain snc1, stronger effect = lower value 0.978 | locus YBL061C, strain skt5, stronger effect = lower value 0.985 | locus YBR009C, strain hhf1, stronger effect = lower value 0.919 | locus YBR021W, strain FUR4, stronger effect = lower value 1.01 | locus YBR023C, strain chs3, stronger effect = lower value 0.978 | locus YBR171W, strain sec66, stronger effect = lower value 0.972 | locus YBR229C, strain ROT2, stronger effect = lower value 1.01 | locus YBR231C, strain swc5, stronger effect = lower value 0.979 | locus YBR279W, strain paf1, stronger effect = lower value 0.984 | locus YCL011C, strain gbp2, stronger effect = lower value 0.96 | locus YCL016C, strain dcc1, stronger effect = lower value 0.967 | locus YCL029C, strain bik1, stronger effect = lower value 1.02 | locus YCL069W, strain vba3, stronger effect = lower value 0.988 | locus YCR088W, strain abp1, stronger effect = lower value 0.96 | locus YDL005C, strain med2, stronger effect = lower value 0.974 | locus YDL035C, strain GPR1, stronger effect = lower value 0.991 | locus YDL040C, strain nat1, stronger effect = lower value 0.986 | locus YDL074C, strain BRE1, stronger effect = lower value 1.01 | locus YDL101C, strain DUN1, stronger effect = lower value 1 | locus YDL134C, strain PPH21, stronger effect = lower value 1.02 | locus YDL185W, strain tfp1, stronger effect = lower value 1.02 | locus YDL192W, strain arf1, stronger effect = lower value 1.02 | locus YDR001C, strain nth1, stronger effect = lower value 0.957 | locus YDR069C, strain doa4, stronger effect = lower value 0.989 | locus YDR101C, strain arx1, stronger effect = lower value 1.01 | locus YDR137W, strain rgp1, stronger effect = lower value 0.97 | locus YDR150W, strain NUM1, stronger effect = lower value 1.01 | locus YDR159W, strain sac3, stronger effect = lower value 0.918 | locus YDR162C, strain NBP2, stronger effect = lower value 1.01 | locus YDR195W, strain ref2 0.992 | locus YDR297W, strain sur2, stronger effect = lower value 0.984 | locus YDR318W, strain mcm21, stronger effect = lower value 1.02 | locus YDR334W, strain swr1, stronger effect = lower value 0.979 | locus YDR335W, strain msn5, stronger effect = lower value 0.963 | locus YDR388W, stronger effect = lower value 1.02 | locus YDR392W, strain spt3, stronger effect = lower value 0.917 | locus YDR502C, strain sam2, stronger effect = lower value 1.01 | locus YEL003W, strain gim4, stronger effect = lower value 0.976 | locus YEL037C, strain rad23, stronger effect = lower value 0.98 | locus YEL061C, strain CIN8 (second series), stronger effect = lower value 0.971 | locus YEL061C, strain CIN8, stronger effect = lower value 1.01 | locus YER015W, strain faa2, stronger effect = lower value 0.977 | locus YER016W, strain bim1, stronger effect = lower value 0.926 | locus YER110C, stronger effect = lower value 1.02 | locus YER111C, strain swi4, stronger effect = lower value 0.982 | locus YER155C, strain BEM2 (second series), stronger effect = lower value 1.03 | locus YER155C, strain BEM2, stronger effect = lower value 1.01 | locus YER167W, strain BCK2, stronger effect = lower value 1.01 | locus YFR010W, strain ubp6, stronger effect = lower value 0.984 | locus YGL078C, strain dbp3, stronger effect = lower value 1.01 | locus YGL086W, strain mad1, stronger effect = lower value 1.01 | locus YGL167C, strain pmr1, stronger effect = lower value 0.963 | locus YGL173C, strain kem1, stronger effect = lower value 0.998 | locus YGL227W, strain vid30, stronger effect = lower value 0.98 | locus YGL240W, strain doc1, stronger effect = lower value 0.99 | locus YGL248W, strain PDE1, stronger effect = lower value 0.997 | locus YGL253W, strain hxk2, stronger effect = lower value 0.976 | locus YGR135W, strain pre9, stronger effect = lower value 1.01 | locus YGR252W, strain gcn5, stronger effect = lower value 0.991 | locus YHR013C, strain ard1, stronger effect = lower value 0.914 | locus YHR027C, strain rpn1, stronger effect = lower value 0.975 | locus YHR030C, strain SLT2, stronger effect = lower value 1.01 and 0.993 | locus YHR079C, strain IRE1 (second series), stronger effect = lower value 1.01 | locus YHR079C, strain IRE1, stronger effect = lower value 0.989 | locus YHR094C, strain hxt1, stronger effect = lower value 1.01 | locus YHR129C, strain ARP1, stronger effect = lower value 0.993 | locus YHR142W, strain chs7, stronger effect = lower value 0.981 | locus YHR200W, strain rpn10, stronger effect = lower value 1.01 | locus YIL066C, strain RNR3, stronger effect = lower value 1.02 | locus YIL073C, strain SPO22, stronger effect = lower value 1.06 | locus YIL125W, strain kgd1, stronger effect = lower value 1.01 | locus YIR030C, strain dcg1, stronger effect = lower value 1.02 | locus YJL092W, strain hpr5, stronger effect = lower value 0.987 | locus YJL095W, strain BCK1 (second series), stronger effect = lower value 0.973 | locus YJL095W, strain BCK1, stronger effect = lower value 0.991 and 0.983 | locus YJL115W, strain asf1, stronger effect = lower value 0.963 | locus YJL129C, strain trk1, stronger effect = lower value 0.968 | locus YJL134W, strain LCB3, stronger effect = lower value 1.01 | locus YJL154C, strain vps35, stronger effect = lower value 0.978 | locus YJL164C, strain tpk1, stronger effect = lower value 0.94 | locus YJL166W, strain qcr8, stronger effect = lower value 0.993 | locus YJL168C, strain set2, stronger effect = lower value 1.01 | locus YJL187C, strain SWE1 (second series), stronger effect = lower value 1.01 | locus YJR043C, strain POL32, stronger effect = lower value 1 | locus YJR066W, strain TOR1, stronger effect = lower value 0.931
